# Compound activity (PubChem BioAssay)
# SMN2 splice up = qHTS Assay for Enhancers of SMN2 Splice Variant Expression | HEK293 SMN2-luciferase splicing reporter, luminescence, 30-36 h | Potency, µM (titrated, usually from 46.1 µM), for inactives: top-dose activity change, positive = activation, actives largely listed as activators | 210,000 tested, 2.8% active | AID 1458, 2008; also: % of control where 0% means no effect; nearly all actives have a fitted effect of over 55% in size
#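 HEK293 cells carry an SMN2 minigene-luciferase reporter in which exon 7 inclusion puts luciferase in frame. Cells were seeded at 2000 cells/well, attached for 10-12 hours, then exposed to compounds for 30-36 hours at 37C before ONE-Glo luminescence.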
# ELG1 genotox = qHTS screen for small molecules that induce genotoxicity in human embryonic kidney (HEK293T) cells expressing luciferase-tagged ELG1; AID 504466, 2011; 330,000 tested, 1.3% active; HEK293T ELG1-luciferase reporter, luminescence, 16 h; Potency, µM (doses to about 46 µM), inactives show at the top dose activity change, positive = activation, usual class: activators; also: % of control where 0% means no effect; nearly all actives have a fitted effect of over 60% in size
#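 Genotoxic stress is detected as increased luminescence from luciferase-tagged ELG1 in HEK293T cells, measured with ONE-Glo after a 16 hr treatment at 37 °C.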
# NPC1 promoter act = qHTS Assay for NPC1 Promoter Activators. Huh7 NPC1 promoter luciferase reporter, 24 h. Potency, µM (titrated, usually from 9.22 µM), without a hit: at the highest dose activation, usual class: activators. 320,000 tested, 2.4% active. AID 485313, 2010; also: % of control where 0% means no effect; nearly all actives have a fitted effect of over 60% in size
#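 Cells: Huh7 expressing luciferase under the NPC1 promoter, 1500/well. Seeded 2 h, compound added, incubated 24 h at 37 °C. Luciferase reagent, 10 min ambient, then luminescence.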
# ELG1 DNA repair = qHTS screen for small molecules that inhibit ELG1-dependent DNA repair in human embryonic kidney (HEK293T) cells expressing luciferase-tagged ELG1; 330,000 tested, 2.3% active; HEK293T ELG1-luciferase reporter, luminescence, 16 h; DNA damage induced by 5-fluorouridine; Potency, µM (doses to about 46.1 µM), inactives show at the top dose activity change, negative = inhibition, hits mostly inhibitors; also: % is scaled to controls: 0 for no effect and ±100 for the full control effect; nearly all actives have a fitted effect of over 55% in size
#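 In this reporter screen, reduction of luminescence relative to DMSO vehicle indicated activity. Compounds and 5-fluorouridine were added together to 2,000 cells per well, incubated for 16 hr at 37 °C, then developed with ONE-Glo.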
# FLuc modulator = qHTS profiling assay for firefly luciferase inhibitor/activator using purifed enzyme and Km concentrations of substrates (counterscreen for miR-21 project). AID 588342, 2011. 360,000 tested, 6.9% active. purified FLuc, Km substrates, luminescence inhibition. Potency, µM (highest dose often 57.5 µM), for inactives: top-dose activity change, negative = inhibition, hits mostly inhibitors. Luciferin 4-monooxygenase (Photinus pyralis), P08659;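 also: plate controls were vehicle for no effect and reference inhibitor for full effect; nearly all actives have a fitted effect of over 55% in size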
# Target sequence (P08659 whole entry, looked up): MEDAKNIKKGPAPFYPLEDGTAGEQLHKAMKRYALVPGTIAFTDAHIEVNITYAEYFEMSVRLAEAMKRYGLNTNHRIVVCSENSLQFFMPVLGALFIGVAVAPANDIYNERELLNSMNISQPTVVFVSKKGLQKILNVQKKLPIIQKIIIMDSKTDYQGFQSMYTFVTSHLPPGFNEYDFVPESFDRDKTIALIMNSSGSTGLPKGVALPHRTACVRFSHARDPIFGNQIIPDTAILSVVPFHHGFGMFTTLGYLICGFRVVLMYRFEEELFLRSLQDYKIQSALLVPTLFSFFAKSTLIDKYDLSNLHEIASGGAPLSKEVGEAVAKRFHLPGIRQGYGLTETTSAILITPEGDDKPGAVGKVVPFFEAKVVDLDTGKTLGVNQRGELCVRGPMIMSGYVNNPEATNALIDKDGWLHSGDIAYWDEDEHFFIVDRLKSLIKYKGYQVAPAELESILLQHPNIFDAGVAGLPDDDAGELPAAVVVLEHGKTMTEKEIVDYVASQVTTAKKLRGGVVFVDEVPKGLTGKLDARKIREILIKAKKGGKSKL
#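 Biochemical qHTS of compounds, final roughly 60 µM downward over six points, against 10 nM purified firefly luciferase using Km concentrations of substrates (10 uM D-luciferin, 10 uM ATP) in Tris acetate pH 7.5 buffer; luminescence output.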
# Rab9 promoter act = qHTS Assay for Rab9 Promoter Activators; Huh7 Rab9 promoter-luciferase reporter, luminescence, 24 h; Potency, µM (highest dose often 9.22 µM), for inactives: at the highest dose activation, negative = inhibition, usual class: activators; 320,000 tested, 2.8% active; AID 485297, 2010; also: % of control where 0% means no effect; nearly all actives have a fitted effect of over 60% in size
#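 Huh7 cells stably carrying Rab9 promoter–luciferase reporter, plated 1500 cells/well, compound added after 2 h and incubated 24 h at 37 °C; luciferase luminescence then read after 10 min with detection reagent.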
# The depositor's hits bear a star; ? = inconclusive; · = not tested or not shown; [ ] = another dose, or the depositor's remark. A selection: hits, their analogues and other compounds. The true share with any hit is near 9.4%. Calls follow the shape of the dose curve; as a rule, active = well fitted curve in the direction sought with a large enough effect; inconclusive = small, poorly fitted or top-dose-only effect, or another doubt; inactive = no such curve, though single readings can be large; an effect the other way counts as inactive or inconclusive. Potency is read from the fitted curve at half-maximal effect.
SMILES,SMN2 splice up,ELG1 genotox,NPC1 promoter act,ELG1 DNA repair,FLuc modulator,Rab9 promoter act
Cc1cc(C(=O)NNC(=S)NC(=O)/C=C/c2ccccc2Cl)n[nH]1,2.0%,-3.3%,8.8%,20.1%,23.9µM*,6.0%
O=S1(=O)C=C(Sc2nnc(-c3ccccc3)o2)c2ccccc21,-57.4%,-7.2%,-26.0%,16.4µM*,30.1µM*,-40.6%
CC(C)(C)c1ccc(C(=O)NC(=S)N2CCOCC2)cc1,·,8.2µM*,2.24µM*,?,9.53µM*,2.24µM*
COc1ccccc1CNc1ncnc2ccc(-c3ccc(N(C)C)cc3)cc12,-30.2%,·,·,·,·,·
O=C(Nc1ccccc1Cl)C(Cl)C(=O)c1ccccc1 (stereo not drawn),-19.9%,7.2%,19.7%,7.1%,?,4.6%
O=C(Nc1ccc2nsnc2c1)NC1CCCCC1,?,?,2.24µM*,?,6.75µM*,1.41µM*
O=C(NC(=S)NCC1CCCO1)c1ccc(Cl)cc1Cl (stereo not drawn),17.3%,6.8%,2.8%,?,-3.8%,1.3%
COCC1CCN(C(=O)c2cc(COc3ccc(F)cc3F)on2)C1 (stereo not drawn),·,3.0%,2.9%,?,-2.9%,-1.3%
COC(=O)c1cccc(NC(=O)Nc2ccc(Cl)cc2)c1,·,-1.4%,2.24µM*,?,2.69µM*,3.16µM*
COc1ccc2c(c1)CCc1c(C(=O)Nc3cc(OC)c(Cl)cc3OC)noc1-2,3.3%,·,·,·,-5.3%,·
COC(=O)c1ccc(OCCOc2ccccc2)cc1,-4.5%,?,15.1%,?,15.1µM*,?
CCCn1nc(NS(=O)(=O)c2cccc3nonc23)c2cc3cc(C)ccc3nc21,·,12.0%,18.2%,?,10.7µM*,7.6%
O=C(COCc1cc(-c2cccs2)on1)Nc1cccc(Cl)c1Cl,·,·,·,·,-0.4%,·
Cc1cc(C)nc(SCc2ccc(Cl)cc2)n1,·,6.6%,-0.7%,0.8%,2.2%,-1.9%
O=C(O)c1ccc(N/N=C/c2ccc(-c3ccc(Br)cc3)o2)cc1,·,?,22.3%,?,2.39µM*,18.5%
COc1ccc(/C=C(\C#N)C(=O)c2cccn2C)cc1,·,0.6%,-0.1%,12.7%,1.51µM*,-1.9%
CSc1ccc(/C=C/c2ccc3cccc(O)c3n2)cc1,12.6µM*,?,3.16µM*,?,2.39µM*,1.26µM*
CC(C)c1cc(C(=O)N/N=C/c2cccnc2)cs1,?,16.1%,-1.2%,?,?,-5.5%
Nc1ncnc2c1ncn2[C@H]1O[C@@H](C(=O)O)[C@@H](O)[C@H]1O,-0.2%[9.22 µM],·,·,·,·,·
COc1ccc2[nH]c3c(c2c1)CCN1C(=O)C(CC(=O)NCC24CC5CC(CC(C5)C2)C4)C[C@H](C(=O)N2CCCCC2)[C@@]31C (stereo partly drawn),·,-8.4%,·,13µM*,·,·
O=C(NCC1CCCO1)c1ccc(COc2ccccc2Br)cc1 (stereo not drawn),-10.3%,1.8%,0.6%,-3.3%,23.9µM*,-6.5%
Brc1cc2c(cc1/C=N/Nc1nc3ccccc3s1)OCO2,?,18.4µM*,?,?,-19.1%,?
Cc1ccc2oc(-c3ccc(Cl)c(NC(=O)c4cc5ccccc5o4)c3)nc2c1,6.0%,·,·,·,12µM*,·
Nc1nc(N)nc(CC(=O)O)n1,6.1%[9.22 µM],·,·,·,·,·
Cc1ccc(-n2ncc3c(Nc4cccc(C)c4C)ncnc32)cc1,·,·,·,·,8.49µM*,·
SMILES,SMN2 splice up,ELG1 genotox,NPC1 promoter act,ELG1 DNA repair,FLuc modulator,Rab9 promoter act
COCCOc1ccc(C(F)(F)F)cc1Nc1nc2ccccc2o1,10.0%,?,-2.4%,?,15.1µM*,-1.5%
NNc1nncc2ccccc12,12.6µM*,·,2.59µM*,·,·,2.31µM*
COc1ccccc1NC(=O)c1cn(C)c(=O)c2cc(OC)c(OC)cc12,-4.9%,-4.0%,-2.7%,?,0.9%,3.9%
Cc1cc(=O)[nH]c2c(C)cc(S(=O)(=O)NCc3ccccc3)cc12,·,-1.2%,3.2%,-5.7%,1.9%,2.1%
Nc1nnc(COc2ccc(Br)cc2Br)s1,?,?,?,?,8.49µM*,?
CCn1c(=N)c(C(=O)NC2CCCCC2)cc2c(=O)n3cc(C)ccc3nc21,-3.3%,·,·,·,-4.0%,·
Cc1ccc(-n2nc(C(=O)N(C)c3ccccc3Cl)c3c4ccccc4n(C)c3c2=O)cc1,1.2%,·,·,·,-0.8%,·
CCOc1cc(Cl)c(S(=O)(=O)n2ccnc2)cc1Cl,2.8%,·,·,·,-11.4%,·
CCCCS(=N)(=O)CC[C@H](N)C(=O)O (stereo partly drawn),8.5%,·,4.8%[46.1 µM],·,·,4.3%[46.1 µM]
C/C(=N\NC(=O)c1ccncc1)c1cc2ccccc2o1,15.1%,-5.4%,-0.6%,-4.7%,-8.6%,-2.6%
O=C(CCCc1ccccn1)c1ccccc1,2.82µM*,·,·,·,·,·
Cc1noc(Cn2c(=O)c3cc4c(cc3n(CC(=O)Nc3ccccc3F)c2=O)OCO4)n1,·,·,·,·,1.2%,·
Oc1ccc(Br)cc1/C=N/N1CCCCC1,17.3%[1.84 µM],?,?,?,9.53µM*,4.47µM*
COc1ccc(CN2CC(=O)N(c3ccc(C)c(C)c3)C2=S)cc1OC,-14.9%,8.4%,-2.9%,16.4µM*,-1.2%,0.2%
Cc1cccc(-c2cc(C(=O)Nc3ccncc3)c3ccccc3n2)c1,·,-7.4%,12.8%,?,23.9µM*,1.7%
C#CCn1cc(/C=N/NC(=O)c2cc3ccccc3o2)c2ccccc21,6.6%,-0.5%,9.1%,-15.1%,12µM*,-2.0%
